# Compound activity deposited in PubChem BioAssay by National Center for Advancing Translational Sciences (NCATS).
# This is a sample that favours compounds with a hit; in the whole collection about 1.9% have one here.
# NPSR antagonist: blocks cAMP signaling of the human neuropeptide S receptor | Q6W5P4 | CHO-NPSR cells, cAMP TR-FRET, antagonist mode | Potency, µM (doses to about 38.3 µM), for inactives: at the highest dose activity change, negative = inhibition, actives largely listed as inhibitors | hit rate 1% among 220,000; also: potency is read from the fitted curve at half-maximal effect; % is scaled to controls: 0 for no effect and ±100 for the full control effect; nearly all actives have a fitted effect of over 50% in size
# Giardia kill: Giardia lamblia killing. AID 540267. activity change, % at 7.66 µM, hits read low. Giardia lamblia trophozoite viability. hit rate 0.15% among 340,000; in the data active = activity change below about -80%; inconclusive = between about -30% and that limit;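 also: parasites exposed to compound for two days anaerobically before the ATP read; % is scaled to controls: 0 for no effect and ±100 for the full control effect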
#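 Trophozoites 100 cells/well + cpd; 48 hrs, 37 deg C, anaerobic. ATPLite 1-Step added, 15-30 min RT, luminescence read (ATP-based viability).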
# BRCA1 expr act: increases BRCA1 expression; MCF7-BRCA1-FFLuc reporter, luminescence, 48 h; response scale: scaled: vehicle 0%, 10 µM genistein 100%; Potency, µM (top dose mostly 46.1 µM), inactives show at the top dose activation, most hits filed as activators; hit rate 1.1% among 380,000; AID 624202; also: potency is read from the fitted curve at half-maximal effect; nearly all actives have a fitted effect of over 80% in size
#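 Compounds are tested at multiple concentrations on MCF7 BRCA1-luciferase reporter cells seeded at 2000 per well; after 48 h, a single luminescence end-point is taken and curves fitted to the normalized data.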
# IL-2 act: IL-2 activation; IL-2 activation reporter assay, cell-based qHTS; stimulated with anti-CD3/CD4/CD28 beads; in transgenic mouse T cells; activation, % (series mostly up to about 46 µM); hit rate 0.065% among 360,000; AID 652025; in the data active = activation above about 50%; inconclusive = mostly about 30% to 49%; also: 0% is about no effect
#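 Unstimulated transgenic mouse T cells, 750 per well, received compound and, after 60 minutes, anti-CD3/anti-CD4 bead plus anti-CD28 stimulation. EGFP and DsRed were quantified after 18 hours.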
# RXFP1 agonist: RXFP1 (human) receptor agonism; HEK293T-RXFP1 cAMP TR-FRET, 30 min; response scale: percent of porcine relaxin response, buffer zero; Potency, µM (highest dose often 57.5 µM), inactives show at the top dose activation, most hits filed as activators; hit rate 0.3% among 370,000; AID 2676; also: potency is read from the fitted curve at half-maximal effect; % is scaled to controls: 0 for no effect and ±100 for the full control effect; nearly all actives have a fitted effect of over 60% in size
# Target sequence (Q9HBX9 whole entry, looked up): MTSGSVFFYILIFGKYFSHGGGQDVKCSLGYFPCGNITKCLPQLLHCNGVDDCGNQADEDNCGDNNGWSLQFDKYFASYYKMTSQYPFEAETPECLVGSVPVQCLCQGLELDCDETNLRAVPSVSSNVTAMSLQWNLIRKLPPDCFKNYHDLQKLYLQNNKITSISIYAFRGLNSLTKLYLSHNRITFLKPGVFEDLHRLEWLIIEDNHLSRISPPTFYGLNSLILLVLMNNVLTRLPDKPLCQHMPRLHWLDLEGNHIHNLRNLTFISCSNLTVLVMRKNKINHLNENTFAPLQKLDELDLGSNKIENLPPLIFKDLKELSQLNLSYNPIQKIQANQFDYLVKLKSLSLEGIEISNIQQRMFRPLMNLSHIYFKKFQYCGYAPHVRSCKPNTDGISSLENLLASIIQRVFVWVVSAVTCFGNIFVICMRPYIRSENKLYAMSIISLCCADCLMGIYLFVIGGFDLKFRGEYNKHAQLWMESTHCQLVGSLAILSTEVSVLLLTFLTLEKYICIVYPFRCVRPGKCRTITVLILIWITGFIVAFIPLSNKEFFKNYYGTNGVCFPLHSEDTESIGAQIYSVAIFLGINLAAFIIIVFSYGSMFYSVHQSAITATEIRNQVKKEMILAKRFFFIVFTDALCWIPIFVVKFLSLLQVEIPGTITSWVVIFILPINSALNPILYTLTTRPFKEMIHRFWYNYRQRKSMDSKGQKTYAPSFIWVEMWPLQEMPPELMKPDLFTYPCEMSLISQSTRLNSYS
#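 HEK293 cells stably expressing RXFP1, treated 30 min at 37C with compounds plus PDE4 inhibitor Ro 20174; cAMP measured by HTRF TR-FRET. Normalized to buffer and 29 nM porcine relaxin; EC50 by Hill fit.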
# RXFP1 antag: RXFP1 (human) relaxin receptor antagonism; HEK293-RXFP1, relaxin-stimulated cAMP HTRF, 30 min; stronger effect = lower value; AID 1259400; hit rate 0.59% among 350,000; activity change, negative = inhibition, % at 57.5 µM; Q9HBX9;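 active = activity change of -60% or lower, but not beyond a set lower limit; inconclusive = change between -60% and -40%, or beyond the set limit; inactive = change above -40%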; also: % is scaled to controls: 0 for no effect and ±100 for the full control effect
# * marks the source's active call; other numbers are inactive results; ? = inconclusive; . = not tested or not shown; [ ] = another dose, or the depositor's remark. Unless noted, calls follow the shape of the dose curve; as a rule, active = well fitted curve in the direction sought with a large enough effect; inconclusive = small, poorly fitted or top-dose-only effect, or another doubt; inactive = no such curve, though single readings can be large; an effect the other way counts as inactive or inconclusive.
SMILES,NPSR antagonist,Giardia kill,BRCA1 expr act,IL-2 act,RXFP1 agonist,RXFP1 antag
O=C(CNC(=O)c1ccccc1)NCC(=O)OCC(=O)c1ccc2ccccc2c1,.,26.3,6.2%,.,.,.
COc1ccc(CNc2nc3ccccc3n2C)c(O)c1,-0.6%,8.8,1.58µM*,-0.2,0.9%,-14.7
COc1ccc(OCC(=O)NC(=S)Nc2ccc3c4c(cccc24)CC3)cc1,-57.5%,-2.3,-0.3%,-1.1,20µM*,12.8
O=C(NC1CCCCC1)c1ccc(-c2ccccc2)cc1,.,-1.3,2.24µM*,0.1,.,2.2
COc1cc(/C=C(/C(=O)c2cccs2)c2nc3ccccc3[nH]2)cc(OC)c1O,12.6µM*,-3.4,-94.2%,-1.8,-3.6%,-20.4
Cc1cc(C(=O)CSc2ccc(F)cc2)cc(C)c1O,.,23.7,?,-0.6,0.6%,-4.1
CC(=O)n1c2ccccc2c2ccccc21,10.0%[46.1 µM],16.2,-2.0%,2.4,-0.1%,4.6
CCC1(c2ccc(F)cc2)NC(=O)N(CC(=O)NCC(=O)Nc2cccc(C)c2C)C1=O (stereo not given),.,-23.4,2.3%,-0.4,-0.8%,-79.3*
CCCCOc1ccc(CSc2n[nH]c(C)n2)cc1,-13.8%[46.1 µM],29.6,58.2%,-3.2,0.7%,-3.3
CCN(CC)C(=O)c1sc2c(c1C)c(=O)n(-c1ccccc1)c(=O)n2CC(=O)N(CC)c1cccc(C)c1,.,.,.,.,0.2%,4.3
CCOc1ccc2nc(N3CCCC(C(=O)Nc4ccccc4CC)C3)sc2c1 (stereo not given),.,.,.,.,1.0%,-6.9
Nc1nc[nH]c(=O)c1N,.,.,2.6%,.,.,.
C/C(=N\Nc1ccccn1)c1ccc(N2CCOCC2)cc1,-9.7%,-3.8,4.47µM*,-2.9,-0.3%,-10.4
CCc1ccc(-n2nc3cc(C)c(NC(=O)c4cc(Cl)ccc4OC)cc3n2)cc1,.,.,.,.,1.4%,0.6
CCOC(=O)c1ccc(-c2ccc(/C=N/NC(=O)Cc3nnc(N)s3)o2)cc1,-10.1%,4.8,2.24µM*,0.7,-1.6%,10.9
CCC(CO)Nc1ccn2nc(-c3cccs3)cc2n1 (stereo not given),.,.,5.62µM*,-0.4,.,.
COC(=O)c1sc(-c2ccc(Cl)cc2)cc1N,6.2%,-1.7,3.98µM*,-1.6,1.5%,-20.4
COC(=O)c1ccc(NC(=O)c2nc(SCc3ccccc3F)ncc2Cl)cc1,.,.,1.6%,.,.,.
CCOC(=O)c1nnc2c(-c3ccc(Cl)cc3)c(C)nn2c1C,.,.,9.6%,.,0.0%,.
O=C(NC(NC(=S)Nc1ccccc1)C(Cl)(Cl)Cl)c1cccc(Cl)c1 (stereo not given),12.6µM*,8.1,-99.1%,-1.4,-1.0%,0.0
COc1ccc(S(=O)(=O)N2c3ccc(Cl)cc3[C@@](O)(c3ccccc3Cl)[C@H]2C(=O)N2CCC[C@@H]2C(N)=O)cc1OC,.,.,.,.,.,-15.9
O/N=C/c1ccc(OCc2ccccc2F)c(Cl)c1,1.9%,-3.1,2.82µM*,-1.2,6.1%,21.5
O=C(O)c1c(O)c(-c2ccccc2)nc2ccccc12,.,.,.,.,.,-16.7
Fc1ccccc1-c1n[nH]c(=S)n1/N=C/c1c[nH]c2ccccc12,-17.6%,-2.7,-52.9%,-4.0,0.5%,-109.2*
Cc1nnc(NC(=O)CC(C)c2ccccc2)s1 (stereo not given),.,0.7,0.0%,-0.2,0.5%,2.2
O=C(/C=C/c1ccc([N+](=O)[O-])s1)N1CCCCC1,-28.4%,-82.0*,-78.4%,0.3,-1.1%,20.3
Cc1ccc(CNCc2cn[nH]c2-c2ccc(C)cc2)cc1,.,10.7,0.0%,.,.,.
CN(C)c1ccc(/C=C/c2ccnc3ccccc23)cc1O,.,.,13.4%,.,.,.
COc1ccc(/C=C/c2ccccc2)cc1C1C2C=CCCC2(C)C(=O)N1Cc1ccccc1 (stereo not given),.,-7.9,.,.,.,.
